The structures appear in SMILES notation. About 83,000 compounds went through this panel and 20% of them were active in at least one assay; those are over-represented in the sample as a whole.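 48-hour exposure, single concentration, 96-well plates; percent growth endpoint where 0 means no net growth. Active: below 10.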 Unmarked numbers belong to inactive results. Activity calls are given as the source filed them.

Some test systems named below: SK-MEL-2 melanoma; EKVX NSCLC; SN12C renal; UO-31 renal; TK-10 renal; ACHN renal; CAKI-1 renal; A498 renal; CCRF-CEM leukemia; MOLT-4 leukemia; SR leukemia; RPMI-8226 leukemia; OVCAR-8 ovarian; OVCAR-5 ovarian; OVCAR-4 ovarian; SK-OV-3 ovarian; IGROV1 ovarian; OVCAR-3 ovarian; HS 578T breast; NCI/ADR-RES ovarian.
What all share (experiment): NCI-60 one-dose screen, 48 h (100 = growth as untreated, 0 = no growth, -100 = all killed)
Details in all cases: 10 µM unless noted

For `N#Cc1c(-c2ccc(F)cc2)nc(SCc2ccc(F)cc2)nc1N1CCNCC1`, the growth in the experiment with SK-MEL-2 melanoma was -73% (active); in the experiment with EKVX NSCLC, 1.29% (active); in the experiment with SN12C renal it was -58.6% (active); in the experiment with UO-31 renal, 8.26% (active); in the experiment with TK-10 renal, -25% (active); in the experiment with ACHN renal it was -79% (active). In addition, the growth in the experiment on CAKI-1 renal was -80.1% (active); in the experiment with A498 renal it was 96.5%; in the experiment on CCRF-CEM leukemia, 4.49% (active); with MOLT-4 leukemia, 7.79% (active); in the experiment with SR leukemia it was -2.24% (active); in the experiment with RPMI-8226 leukemia, -47.4% (active). Further, the growth in the experiment on OVCAR-8 ovarian was -84% (active); in the experiment on OVCAR-5 ovarian, 0.484% (active); with OVCAR-4 ovarian, -8.59% (active); in the experiment with SK-OV-3 ovarian, 56.7%; in the experiment with IGROV1 ovarian, -27.1% (active); in the experiment on OVCAR-3 ovarian, -35.1% (active). The growth with HS 578T breast was -0.165% (active); in the experiment with NCI/ADR-RES ovarian, -39% (active).

In the case of `COc1ccc(C(=O)C[n+]2cccc3c4ccccc4ccc32)cc1`, the growth with SK-MEL-2 melanoma is 56.3%; with EKVX NSCLC, 43.2%; with SN12C renal, 17.4%; in the experiment on UO-31 renal, 56.5%; in the experiment on TK-10 renal, 73.6%; with ACHN renal, 79%. Besides, the growth in the experiment with CAKI-1 renal was 79%; with A498 renal it was 102%; in the experiment with CCRF-CEM leukemia, 52.5%; with MOLT-4 leukemia, 32%; in the experiment on SR leukemia it was 34.4%; with RPMI-8226 leukemia, 25.2%. For the same molecule, the growth with OVCAR-8 ovarian was 25.9%; in the experiment with OVCAR-5 ovarian it was 58.3%; in the experiment with OVCAR-4 ovarian, 33.4%; with SK-OV-3 ovarian it was 50.1%; in the experiment on IGROV1 ovarian it was 67.4%; in the experiment on OVCAR-3 ovarian, 51.7%. The growth in the experiment with HS 578T breast is 58.9%; in the experiment with NCI/ADR-RES ovarian it was 97.7%.

Regarding `CC1CCc2c(sc3nc(SCC(=O)c4cccc([N+](=O)[O-])c4)n(-c4ccccc4)c(=O)c23)C1` (stereo not given), the growth in the experiment with SK-MEL-2 melanoma was 94.6%; in the experiment on EKVX NSCLC, 88%; with SN12C renal, 57.1%; in the experiment on UO-31 renal it was 91.5%; in the experiment on TK-10 renal it was 72.3%; in the experiment with ACHN renal it was 31.3%. Moreover, the growth is 12.4% with CAKI-1 renal; 115% in the experiment on A498 renal; 61.8% in the experiment on CCRF-CEM leukemia; 60.2% in the experiment with MOLT-4 leukemia; 49% with SR leukemia; 84.1% in the experiment with RPMI-8226 leukemia. Moreover, the growth was 38.6% in the experiment with OVCAR-8 ovarian; 94.2% with OVCAR-5 ovarian; 98% in the experiment on OVCAR-4 ovarian; 98.8% in the experiment on SK-OV-3 ovarian; 74.8% in the experiment on IGROV1 ovarian; 111% with OVCAR-3 ovarian. The growth in the experiment with HS 578T breast was 94.7%; in the experiment on NCI/ADR-RES ovarian it was 65%.

For `COc1ccc(N=Nc2c(N)nn3c(N)c(C#N)c(-c4ccc(F)cc4)nc23)cc1`, the growth in the experiment on SK-MEL-2 melanoma is 110%; in the experiment with EKVX NSCLC it was 72.6%; with SN12C renal it was 61.3%; in the experiment on UO-31 renal it was 50.6%; in the experiment with TK-10 renal, 66.7%; with ACHN renal, 53.5%. Besides, the growth with CAKI-1 renal is 58.6%; in the experiment on A498 renal, 155%; in the experiment on CCRF-CEM leukemia, 86.7%; in the experiment on MOLT-4 leukemia, 77.6%; in the experiment with SR leukemia, 78.4%; in the experiment on RPMI-8226 leukemia, 50.3%. The growth in the experiment with OVCAR-8 ovarian was 29.6%; in the experiment with OVCAR-5 ovarian, 95.9%; in the experiment on OVCAR-4 ovarian it was 50.9%; with SK-OV-3 ovarian, 43.1%; with IGROV1 ovarian, 76.9%; with OVCAR-3 ovarian, 103%. Further, the growth in the experiment on HS 578T breast was 20.6%; in the experiment on NCI/ADR-RES ovarian, 25.1%.

For the molecule `COc1ccc(NC2=C(I)C(=O)C(C)=C(C)C2=O)cc1`, the growth was 56.9% with SK-MEL-2 melanoma; 25% in the experiment on EKVX NSCLC; 17% in the experiment with SN12C renal; 46.1% in the experiment with UO-31 renal; 155% with TK-10 renal; 30.4% in the experiment with ACHN renal. Besides, the growth in the experiment with CAKI-1 renal was 29.1%; with A498 renal, 113%; in the experiment with CCRF-CEM leukemia it was -11.1% (active); with MOLT-4 leukemia, -6.32% (active); in the experiment with SR leukemia, 12.3%; with RPMI-8226 leukemia, 2.98% (active). Further, the growth in the experiment on OVCAR-8 ovarian was -19.2% (active); in the experiment on OVCAR-5 ovarian it was 53.9%; in the experiment on OVCAR-4 ovarian it was -84.6% (active); with SK-OV-3 ovarian, 91.8%; in the experiment on IGROV1 ovarian, 15.3%; in the experiment with OVCAR-3 ovarian, -17.1% (active). Also, the figures for the growth in the experiment with HS 578T breast and in the experiment with NCI/ADR-RES ovarian were 85.6% and -20% (active), respectively.

With `CC[C@]12C=CCN3CC[C@@]4(c5ccc(OC)cc5N(C)[C@H]4[C@@](O)(C(=O)OC)[C@@H]1OC(=O)CCC[P+](c1ccc(OC)cc1)(c1ccc(OC)cc1)c1ccc(OC)cc1)[C@@H]32`, the growth in the experiment on SK-MEL-2 melanoma was -90.6% (active); in the experiment on EKVX NSCLC, -85% (active); in the experiment on SN12C renal, -93.4% (active); in the experiment on UO-31 renal, -56.8% (active); with TK-10 renal, -90.7% (active); with ACHN renal, -95.8% (active). The growth is -93.4% (active) in the experiment with CAKI-1 renal; -83.2% (active) with A498 renal; -71.2% (active) in the experiment with CCRF-CEM leukemia; -36.7% (active) with MOLT-4 leukemia; 15% with SR leukemia; -45.5% (active) in the experiment on RPMI-8226 leukemia. The growth in the experiment with OVCAR-8 ovarian was -86.2% (active); in the experiment on OVCAR-5 ovarian, -96.5% (active); with OVCAR-4 ovarian, -75.3% (active); in the experiment with SK-OV-3 ovarian it was -85.1% (active); with IGROV1 ovarian, -92.1% (active); with OVCAR-3 ovarian, -73.6% (active). The growth is -65.4% (active) in the experiment with HS 578T breast and 79.9% in the experiment on NCI/ADR-RES ovarian.

As to `COc1ccc(-c2nc3ccc(-c4nnc(SCC(=O)Nc5ccc(/C(C)=N\O)cc5)o4)cc3[nH]2)cc1`, the growth was 76.2% in the experiment with SK-MEL-2 melanoma; 95.3% in the experiment on EKVX NSCLC; 80.1% in the experiment with SN12C renal; 87.5% with UO-31 renal; 111% in the experiment with TK-10 renal; 85.9% in the experiment on ACHN renal. Besides, the growth in the experiment on CAKI-1 renal was 96.1%; in the experiment on A498 renal, 166%; in the experiment with CCRF-CEM leukemia, 55.6%; in the experiment on MOLT-4 leukemia, 55.9%; with SR leukemia, 47.9%; in the experiment on RPMI-8226 leukemia, 36.5%. For the same molecule, the growth in the experiment on OVCAR-8 ovarian was 55.4%; with OVCAR-5 ovarian, 113%; in the experiment on OVCAR-4 ovarian, 83.3%; in the experiment with SK-OV-3 ovarian it was 80.1%; in the experiment on IGROV1 ovarian it was 69.6%; in the experiment on OVCAR-3 ovarian it was 63.3%. For the same molecule, the growth with HS 578T breast was 6.55% (active); in the experiment with NCI/ADR-RES ovarian, 108%.

Source of the values: PubChem BioAssay (NCI).
